Where “and” joins values, the source holds several entries; their conditions need not be identical. Identical values can stand only once. Some structures have more than one record in an assay (separate samples or runs), and their calls can disagree. Calls of active or inactive are those of the source. The calls were made as follows: active = hit-call score of the fitted dose curve at least 0.9, where 1 is the maximum; inactive = score below 0.9.
Key:
[1] = ATG_PXRE_CIS: Attagene CIS-FACTORIAL HepG2 Assay for human Pregnane X Receptor Element (PXRE) (AID 2282957); conditions: HepG2 Attagene CIS-FACTORIAL PXRE reporter, mRNA; actives raise or lower the signal
In short: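 HepG2 cells transiently transfected with cis-regulated multiple reporter transcription units; endogenous factor activity measured as reporter mRNA 24 h after dosing. RT-PCR, fluorescent primer extension, HpaI digestion, capillary electrophoresis; bidirectional fit versus DMSO baseline.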

[2] = ATG_RORE_CIS: Attagene CIS-FACTORIAL HepG2 Assay for human RAR-related Orphan Receptor Element (RORE) (AID 2282959); conditions: HepG2 Attagene cis-factorial RORE reporter, mRNA; actives raise or lower the signal
In short: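 A 24-hour exposure of transfected HepG2 hepatoma cells precedes RNA isolation and reporter RT-PCR. Labeled products are digested with HpaI and resolved by capillary electrophoresis, with gain or loss of signal scored relative to DMSO.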

[3] = ATG_Sox_CIS: Attagene CIS-FACTORIAL HepG2 Assay for human SRY-box transcription factor (SOX) (AID 2282960); conditions: HepG2 Attagene cis-factorial SOX reporter, mRNA; actives raise or lower the signal
In short: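 HepG2, cis reporter units, 24 h exposure. Reporter mRNA: RT-PCR → FAM labelling → HpaI → CE fluorescence. Bidirectional fit vs DMSO.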

[4] = target: Transcription factor Sp1 (Homo sapiens) (UniProt P08047); experiment: ATG_Sp1_CIS: Attagene CIS-FACTORIAL HepG2 Assay for human Specificity Protein 1 (Sp1) (AID 2282961); conditions: HepG2 Sp1 cis-reporter transcription, actives raise or lower the signal
In short: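 Liver-derived HepG2 cells, cis-element reporter library, 24 h treatment; RNA isolated, cDNA amplified with reporter-specific primers, FAM-labeled fragments sized on capillary analyzer. DMSO baseline, bidirectional curve fit.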

[5] = ATG_SREBP_CIS: Attagene CIS-FACTORIAL HepG2 Assay for human Sterol Regulatory Element Binding (SREBP) (AID 2282962); conditions: HepG2 Attagene cis-factorial SREBP reporter, mRNA; actives raise or lower the signal
In short: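 HepG2 cells transiently transfected with multiplexed cis-promoter reporter units sensing endogenous transcription factors; reporter mRNA measured 24 h after dosing by RT-PCR, 6-FAM labeling, HpaI digestion and capillary electrophoresis. Bidirectional fit versus DMSO.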

[6] = target: Signal transducer and activator of transcription 3 (Homo sapiens) (UniProt P40763); experiment: ATG_STAT3_CIS: Attagene CIS-FACTORIAL HepG2 Assay for human Signal Transducer and Activator of Transcription 3 (STAT3) (AID 2282963); conditions: HepG2, Attagene cis-factorial STAT3 reporter transcription; actives raise or lower the signal
In short: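 Endogenous STAT3-responsive cis-element activity was read in transiently transfected HepG2 cells after 24 h treatment. Reporter transcripts were quantified via RT-PCR and capillary electrophoresis, with DMSO as negative control and bidirectional curve fitting.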

[7] = ATG_TA_CIS: Attagene CIS-FACTORIAL HepG2 Assay for human TA Basal Promoter (AID 2282964); conditions: HepG2 Attagene CIS-factorial TA basal promoter reporter; actives raise or lower the signal
In short: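 Fluorescence from labelled RT-PCR reporter fragments, separated by capillary electrophoresis, gives the signal. Cells: HepG2 transiently carrying multiple reporter units, 24 h chemical dosing. Gain or loss relative to DMSO.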

[8] = ATG_TCF_b_cat_CIS: Attagene CIS-FACTORIAL HepG2 Assay for human T-Cell-Factor with beta-catenin (TCF/b-cat) (AID 2282965); conditions: HepG2 TCF/beta-catenin cis-reporter transcription, actives raise or lower the signal
In short: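 Measured: reporter mRNA in HepG2 transiently transfected with cis-promoter reporter units, 24 h after chemical addition. Fitting was bidirectional, DMSO as negative control.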

[9] = ATG_TAL_CIS: Attagene CIS-FACTORIAL HepG2 Assay for human TAL Basal Promoter (AID 2282966); conditions: HepG2 Attagene cis-factorial TAL promoter reporter; actives raise or lower the signal;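 also: background control endpoint measuring basal TAL promoter reporter mRNA not a specific factor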
In short: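 HepG2 cells were transiently transfected with promoter-driven multiplexed reporter units and dosed for 24 h. Reporter mRNA was measured by RT-PCR with capillary electrophoresis fluorescence; bidirectional fits used DMSO as baseline, serving as a background control.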

[10] = ATG_PPRE_CIS: Attagene CIS-FACTORIAL HepG2 Assay for human Peroxisome Proliferator-activated Response Element (PPRE) (AID 2282958); conditions: HepG2 PPRE cis-element reporter, Attagene transcription factor profiling; actives raise or lower the signal
In short: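 PPRE activity in HepG2: transient cis-reporter transfection, 24 h compound incubation, reporter mRNA by RT-PCR and CE fluorescence; gain/loss fitted against DMSO.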

Measured: AC50

Transcription factor Sp1 (Homo sapiens), sequence (P08047 whole entry, looked up, the tested form may be a part): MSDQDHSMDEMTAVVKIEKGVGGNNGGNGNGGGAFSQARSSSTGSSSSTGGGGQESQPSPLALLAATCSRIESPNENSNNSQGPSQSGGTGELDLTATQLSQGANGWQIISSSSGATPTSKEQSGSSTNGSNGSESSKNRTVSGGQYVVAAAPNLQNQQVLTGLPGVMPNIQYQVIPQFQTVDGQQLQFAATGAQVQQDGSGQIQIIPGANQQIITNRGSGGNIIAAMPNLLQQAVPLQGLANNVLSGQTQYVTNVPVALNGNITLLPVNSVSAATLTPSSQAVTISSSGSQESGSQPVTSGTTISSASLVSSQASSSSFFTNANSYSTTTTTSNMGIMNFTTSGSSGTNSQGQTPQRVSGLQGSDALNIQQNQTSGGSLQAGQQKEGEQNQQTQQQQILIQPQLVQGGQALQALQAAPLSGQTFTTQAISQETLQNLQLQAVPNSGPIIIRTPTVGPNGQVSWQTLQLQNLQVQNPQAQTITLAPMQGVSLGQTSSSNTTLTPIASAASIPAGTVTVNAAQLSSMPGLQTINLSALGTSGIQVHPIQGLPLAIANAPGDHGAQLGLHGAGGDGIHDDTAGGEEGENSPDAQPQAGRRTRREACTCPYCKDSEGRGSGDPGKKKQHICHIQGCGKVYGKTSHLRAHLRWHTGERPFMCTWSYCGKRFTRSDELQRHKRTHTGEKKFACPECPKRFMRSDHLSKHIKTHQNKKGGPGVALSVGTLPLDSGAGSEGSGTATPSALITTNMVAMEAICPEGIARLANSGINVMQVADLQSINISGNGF
Signal transducer and activator of transcription 3 (Homo sapiens), sequence (P40763 whole entry, looked up): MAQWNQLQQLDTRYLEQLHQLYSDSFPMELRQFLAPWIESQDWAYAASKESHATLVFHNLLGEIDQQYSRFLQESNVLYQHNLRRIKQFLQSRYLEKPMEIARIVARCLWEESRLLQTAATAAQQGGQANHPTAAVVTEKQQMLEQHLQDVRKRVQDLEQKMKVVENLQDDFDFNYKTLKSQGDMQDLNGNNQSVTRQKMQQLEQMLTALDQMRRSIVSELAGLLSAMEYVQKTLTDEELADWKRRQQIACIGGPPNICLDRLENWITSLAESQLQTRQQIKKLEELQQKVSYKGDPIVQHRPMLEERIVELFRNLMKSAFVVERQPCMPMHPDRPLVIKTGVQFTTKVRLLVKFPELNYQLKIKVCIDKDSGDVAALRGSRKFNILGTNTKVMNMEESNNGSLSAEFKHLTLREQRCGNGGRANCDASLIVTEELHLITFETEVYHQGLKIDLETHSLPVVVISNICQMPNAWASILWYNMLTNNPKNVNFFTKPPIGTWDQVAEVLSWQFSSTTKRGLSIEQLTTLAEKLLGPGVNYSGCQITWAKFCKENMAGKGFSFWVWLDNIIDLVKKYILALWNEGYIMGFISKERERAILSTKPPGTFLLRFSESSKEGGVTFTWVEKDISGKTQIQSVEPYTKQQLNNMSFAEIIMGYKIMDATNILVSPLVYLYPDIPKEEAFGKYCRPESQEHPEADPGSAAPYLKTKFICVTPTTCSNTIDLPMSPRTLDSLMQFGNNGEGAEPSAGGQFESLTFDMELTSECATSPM

O=C(O)c1ccccc1
inactive: [1] | [2] | [3] | [4] | [5] | [6] | [7] | [8] | [9]

CCN(Cc1c(F)cccc1Cl)c1c([N+](=O)[O-])cc(C(F)(F)F)cc1[N+](=O)[O-]
inactive: [10] | [2] | [3] | [4] | [5] | [6] | [7] | [8] | [9]
active: [1] 1.26 µM

CCCCCCC(C)OC(=O)COc1nc(F)c(Cl)c(N)c1Cl (stereo not drawn)
inactive: [1] | [2] | [3] | [4] | [5] | [6] | [7] | [8] | [9]

COCCO
inactive: [1] | [10] | [2] | [3] | [4] | [5] | [6] | [7] | [8] | [9]
active: [1] 24.7 µM

OB(O)O
inactive: [10] | [2] | [3] | [4] | [5] | [6] | [7] | [8] | [9]

COc1nc(C)nc(NC(=O)NS(=O)(=O)c2ccccc2OCCCl)n1
active: [1] 34.2 µM and 5.58 µM
inactive: [10] | [2] | [3] | [4] | [5] | [6] | [7] | [8] | [9]

O=C(Nc1ccc([N+](=O)[O-])cc1Cl)c1cc(Cl)ccc1O
active: [1] 0.426 µM | [2] 1.19 µM | [4] 0.7 µM | [5] 0.7 µM
inactive: [10] | [3] | [6] | [7] | [8] | [9]

CC(C)CCCCCCc1ccc(O)cc1
inactive: [10] | [2] | [3] | [4] | [5] | [6] | [7] | [8] | [9]
active: [1] 2.88 µM [middle of 4 runs] | [10] 11.1 µM | [3] 17.8 µM and 17.5 µM | [4] 19.4 µM and 16.2 µM | [5] 20.2 µM | [7] 20.3 µM | [8] 15.2 µM and 16.8 µM and 17.4 µM

CCCN(CCC)c1c([N+](=O)[O-])cc(C(F)(F)F)c(N)c1[N+](=O)[O-]
active: [1] 1.29 µM | [4] 28.9 µM
inactive: [10] | [2] | [3] | [5] | [6] | [7] | [8] | [9]

CC(=O)S[C@@H]1CC2=CC(=O)CC[C@]2(C)[C@H]2CC[C@@]3(C)[C@@H](CC[C@@]34CCC(=O)O4)[C@H]12
active: [10] 2.4 µM | [4] 26.3 µM and 4.58 µM | [5] 100 µM | [6] 178 µM | [7] 182 µM | [8] 39.1 µM
inactive: [10] | [2] | [3] | [4] | [5] | [6] | [7] | [8] | [9]

CCCOC(=O)c1ccc(C(=O)OCCC)nc1
active: [10] 23.1 µM
inactive: [1] | [3] | [4] | [5] | [6] | [7] | [8] | [9]

C[C@]12C[C@H](O)[C@H]3[C@@H](CCC4=CC(=O)CC[C@@]43C)[C@@H]1CC[C@@H]2C(=O)CO
active: [1] 32.7 µM [middle of 4 runs]
inactive: [10] | [2] | [3] | [4] | [5] | [6] | [7] | [8] | [9]

c1ccc2[nH]c(-c3cscn3)nc2c1
inactive: [10] | [2] | [3] | [4] | [5] | [6] | [7] | [8] | [9]

CCC(O)=C1C(=O)CC(C(=O)O)CC1=O (stereo not drawn)
inactive: [1] | [10] | [2] | [3] | [4] | [5] | [6] | [7] | [8] | [9]

CCCOC(=O)NCCCN(C)C
inactive: [1] | [2] | [3] | [4] | [5] | [6] | [7] | [8] | [9]

CCNc1nc(N)nc(Cl)n1
inactive: [1] | [3] | [4] | [5] | [6] | [7] | [8] | [9]

O=C(c1ccccc1)C1CCCCC1
inactive: [10] | [2] | [3] | [4] | [5] | [6] | [7] | [8] | [9]
active: [1] 26.9 µM [middle of 4 runs] | [10] 31.5 µM and 67.1 µM

N[C@@H](Cc1cc(I)c(Oc2ccc(O)c(I)c2)c(I)c1)C(=O)O
active: [10] 13 µM and 22.3 µM | [8] 41.6 µM and 24.3 µM
inactive: [10] | [2] | [3] | [4] | [5] | [6] | [7] | [8] | [9]

N#CSCSc1nc2ccccc2s1
active: [10] 2.81 µM | [4] 17.8 µM | [8] 1.99 µM
inactive: [10] | [2] | [3] | [4] | [5] | [6] | [7] | [8] | [9]

CN(C)C(=O)Nc1ccc(Cl)c(Cl)c1
inactive: [10] | [2] | [3] | [4] | [5] | [6] | [7] | [8] | [9]
active: [10] 37 µM | [2] 100 µM | [4] 180 µM

CCCCCOC(=O)COc1cc(N2C(=O)C3=C(CCCC3)C2=O)c(F)cc1Cl
inactive: [2] | [3] | [4] | [5] | [6] | [7] | [9]
active: [1] 10.2 µM | [8] 26.6 µM

COC(=O)c1c(Cl)nn(C)c1S(=O)(=O)NC(=O)Nc1nc(OC)cc(OC)n1
inactive: [1] | [10] | [2] | [3] | [4] | [5] | [6] | [7] | [8] | [9]

CC(C)(c1ccc(O)cc1)c1ccc(O)cc1
active: [10] 28.6 µM and 38.9 µM and 15 µM | [4] 60 µM | [6] 33.4 µM | [7] 140 µM [middle of 4 runs] | [9] 162 µM
inactive: [1] | [10] | [3] | [4] | [5] | [6] | [7] | [8] | [9]

Cc1nn(C)c(Oc2ccccc2)c1C=NOCc1ccc(C(=O)OC(C)(C)C)cc1
inactive: [2] | [3] | [5] | [6] | [7] | [8] | [9]
active: [1] 1.15 µM | [10] 0.0423 µM | [4] 0.0212 µM

CC(=O)[C@H]1CC[C@H]2[C@@H]3CCC4=CC(=O)CC[C@]4(C)[C@H]3CC[C@]12C
active: [1] 4.83 µM [middle of 4 runs] | [5] 33.4 µM [middle of 4 runs] | [6] 180 µM | [9] 177 µM
inactive: [10] | [3] | [4] | [6] | [7] | [8] | [9]

c1ccc(Nc2ccccc2)cc1
inactive: [10] | [2] | [3] | [4] | [5] | [6] | [7] | [8] | [9]
active: [1] 64 µM and 37.5 µM | [10] 20.6 µM

CCOC(=O)NCCOc1ccc(Oc2ccccc2)cc1
active: [1] 10 µM | [10] 8.06 µM | [2] 13.3 µM
inactive: [3] | [4] | [5] | [6] | [7] | [8] | [9]

COC(=O)c1cccc(C)c1S(=O)(=O)NC(=O)Nc1nc(OCC(F)(F)F)nc(N(C)C)n1
inactive: [10] | [2] | [3] | [4] | [5] | [6] | [7] | [8] | [9]
active: [1] 34.5 µM

CCC(C)OC(=O)N1CCCCC1CCO (stereo not drawn)
active: [1] 20.7 µM and 15 µM
inactive: [10] | [2] | [3] | [4] | [5] | [6] | [7] | [8] | [9]

O=C(c1ccc(O)cc1O)c1ccc(O)cc1O
inactive: [1] | [10] | [2] | [3] | [4] | [5] | [6] | [7] | [8] | [9]
active: [10] 28.4 µM | [8] 53.5 µM

C#C[C@]1(O)CC[C@H]2[C@@H]3CCC4=CC(=O)CC[C@@H]4[C@H]3CC[C@@]21CC
inactive: [10] | [2] | [3] | [4] | [5] | [6] | [7] | [8] | [9]

C=CCOC(Cn1ccnc1)c1ccc(Cl)cc1Cl (stereo not drawn)
active: [5] 6.99 µM
inactive: [10] | [2] | [3] | [4] | [6] | [7] | [8] | [9]

CCOC(=O)c1ccc(O)cc1
inactive: [2] | [3] | [4] | [5] | [6] | [7] | [8] | [9]
active: [2] 57.3 µM | [5] 43.7 µM

COC(=O)c1ccc(CNS(C)(=O)=O)cc1S(=O)(=O)NC(=O)Nc1nc(OC)cc(OC)n1
inactive: [10] | [2] | [3] | [4] | [5] | [6] | [7] | [8] | [9]

CCOC(=O)COc1cc(-n2ncc(C(F)(F)F)c(C)c2=O)c(F)cc1Cl
inactive: [10] | [2] | [3] | [4] | [5] | [6] | [7] | [8] | [9]

Reference: PubChem BioAssay (EPA / NIEHS)
